Test [1] deals with Tyrosine-protein kinase SYK (Homo sapiens) (UniProt P43405). To be noted: at 10 µM.
The target in test [2] is T1, Mitogen-activated protein kinase kinase kinase 7 (Homo sapiens) (UniProt O43318).
T1 sequence (whole entry): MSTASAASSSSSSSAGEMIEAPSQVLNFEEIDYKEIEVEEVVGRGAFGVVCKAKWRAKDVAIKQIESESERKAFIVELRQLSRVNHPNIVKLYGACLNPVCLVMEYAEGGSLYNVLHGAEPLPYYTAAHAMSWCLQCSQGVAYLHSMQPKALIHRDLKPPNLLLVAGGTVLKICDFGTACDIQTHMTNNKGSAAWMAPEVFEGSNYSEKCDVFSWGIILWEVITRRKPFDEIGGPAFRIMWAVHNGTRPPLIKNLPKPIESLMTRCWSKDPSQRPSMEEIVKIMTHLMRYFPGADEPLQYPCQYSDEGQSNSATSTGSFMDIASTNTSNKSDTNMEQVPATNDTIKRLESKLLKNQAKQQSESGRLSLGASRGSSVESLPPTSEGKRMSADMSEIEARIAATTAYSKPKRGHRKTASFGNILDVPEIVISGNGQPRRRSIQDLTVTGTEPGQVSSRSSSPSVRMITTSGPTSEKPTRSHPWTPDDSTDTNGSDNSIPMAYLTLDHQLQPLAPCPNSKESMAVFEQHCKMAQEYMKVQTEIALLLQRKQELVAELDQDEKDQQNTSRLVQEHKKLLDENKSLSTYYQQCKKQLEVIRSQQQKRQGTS
Particulars: at 10 µM.

For test [3], the target named is T2, Serine/threonine-protein kinase TAO1 (Homo sapiens) (UniProt Q7L7X3).
T2 sequence (whole entry): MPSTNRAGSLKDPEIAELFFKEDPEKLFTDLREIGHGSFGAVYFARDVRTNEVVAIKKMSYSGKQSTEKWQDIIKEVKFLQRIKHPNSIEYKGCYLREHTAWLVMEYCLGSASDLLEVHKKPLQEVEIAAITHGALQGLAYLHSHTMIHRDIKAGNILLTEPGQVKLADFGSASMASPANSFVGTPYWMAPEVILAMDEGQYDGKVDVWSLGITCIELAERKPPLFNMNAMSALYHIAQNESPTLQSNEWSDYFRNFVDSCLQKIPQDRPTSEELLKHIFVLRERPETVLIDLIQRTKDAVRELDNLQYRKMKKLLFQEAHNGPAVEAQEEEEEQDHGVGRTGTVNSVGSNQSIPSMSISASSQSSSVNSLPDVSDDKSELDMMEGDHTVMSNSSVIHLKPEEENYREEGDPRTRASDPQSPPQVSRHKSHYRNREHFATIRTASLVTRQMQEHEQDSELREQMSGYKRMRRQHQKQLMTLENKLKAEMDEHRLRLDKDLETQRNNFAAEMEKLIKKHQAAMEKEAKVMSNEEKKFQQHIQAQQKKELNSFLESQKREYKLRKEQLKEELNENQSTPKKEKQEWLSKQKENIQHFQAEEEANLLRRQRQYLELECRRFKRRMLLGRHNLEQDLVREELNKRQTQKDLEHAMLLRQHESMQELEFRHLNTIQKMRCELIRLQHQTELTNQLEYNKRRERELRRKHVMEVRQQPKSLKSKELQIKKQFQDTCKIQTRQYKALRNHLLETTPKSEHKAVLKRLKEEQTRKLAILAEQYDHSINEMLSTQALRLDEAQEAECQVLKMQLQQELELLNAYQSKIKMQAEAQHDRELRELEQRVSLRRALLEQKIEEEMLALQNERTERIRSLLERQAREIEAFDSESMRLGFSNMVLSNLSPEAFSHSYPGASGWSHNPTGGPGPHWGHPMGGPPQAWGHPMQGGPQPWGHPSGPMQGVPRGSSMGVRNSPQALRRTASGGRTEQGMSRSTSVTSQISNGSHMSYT
Particulars: at 10 µM.

In test [4] the target is T3, Serine/threonine-protein kinase TAO2 (Homo sapiens) (UniProt Q9UL54).
T3 sequence (whole entry): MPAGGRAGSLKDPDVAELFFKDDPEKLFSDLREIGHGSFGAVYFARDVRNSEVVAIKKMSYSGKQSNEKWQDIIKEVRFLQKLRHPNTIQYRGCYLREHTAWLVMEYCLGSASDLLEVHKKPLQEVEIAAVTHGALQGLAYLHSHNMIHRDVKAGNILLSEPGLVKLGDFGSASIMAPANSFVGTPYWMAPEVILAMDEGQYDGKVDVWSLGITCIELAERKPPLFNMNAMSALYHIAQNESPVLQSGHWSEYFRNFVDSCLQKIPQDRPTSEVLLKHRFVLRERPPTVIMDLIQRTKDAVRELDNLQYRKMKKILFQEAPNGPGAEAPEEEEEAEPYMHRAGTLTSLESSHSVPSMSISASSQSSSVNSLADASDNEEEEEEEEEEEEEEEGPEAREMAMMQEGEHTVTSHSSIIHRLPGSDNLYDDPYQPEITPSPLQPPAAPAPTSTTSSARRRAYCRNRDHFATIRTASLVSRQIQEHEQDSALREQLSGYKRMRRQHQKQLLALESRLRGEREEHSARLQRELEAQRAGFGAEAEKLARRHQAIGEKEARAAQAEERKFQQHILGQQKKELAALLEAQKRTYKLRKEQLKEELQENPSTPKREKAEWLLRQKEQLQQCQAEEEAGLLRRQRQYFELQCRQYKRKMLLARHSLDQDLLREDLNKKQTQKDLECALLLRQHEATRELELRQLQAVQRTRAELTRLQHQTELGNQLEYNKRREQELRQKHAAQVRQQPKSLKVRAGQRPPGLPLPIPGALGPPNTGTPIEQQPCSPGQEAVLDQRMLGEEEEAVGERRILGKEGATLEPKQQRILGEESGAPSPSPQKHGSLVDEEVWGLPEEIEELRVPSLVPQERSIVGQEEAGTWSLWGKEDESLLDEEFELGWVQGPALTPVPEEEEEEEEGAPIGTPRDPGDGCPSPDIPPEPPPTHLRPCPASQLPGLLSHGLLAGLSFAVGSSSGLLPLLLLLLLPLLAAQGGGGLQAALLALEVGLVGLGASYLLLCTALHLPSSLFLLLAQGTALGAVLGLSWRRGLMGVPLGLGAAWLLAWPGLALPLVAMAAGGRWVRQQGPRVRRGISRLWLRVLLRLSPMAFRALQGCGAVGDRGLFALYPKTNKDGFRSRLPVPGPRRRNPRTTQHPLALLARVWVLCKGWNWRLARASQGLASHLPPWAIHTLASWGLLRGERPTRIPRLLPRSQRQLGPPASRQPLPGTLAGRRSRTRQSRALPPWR
To be noted: at 10 µM.

The target in test [5] is T4, Serine/threonine-protein kinase TAO3 (Homo sapiens) (UniProt Q9H2K8).
T4 sequence (whole entry): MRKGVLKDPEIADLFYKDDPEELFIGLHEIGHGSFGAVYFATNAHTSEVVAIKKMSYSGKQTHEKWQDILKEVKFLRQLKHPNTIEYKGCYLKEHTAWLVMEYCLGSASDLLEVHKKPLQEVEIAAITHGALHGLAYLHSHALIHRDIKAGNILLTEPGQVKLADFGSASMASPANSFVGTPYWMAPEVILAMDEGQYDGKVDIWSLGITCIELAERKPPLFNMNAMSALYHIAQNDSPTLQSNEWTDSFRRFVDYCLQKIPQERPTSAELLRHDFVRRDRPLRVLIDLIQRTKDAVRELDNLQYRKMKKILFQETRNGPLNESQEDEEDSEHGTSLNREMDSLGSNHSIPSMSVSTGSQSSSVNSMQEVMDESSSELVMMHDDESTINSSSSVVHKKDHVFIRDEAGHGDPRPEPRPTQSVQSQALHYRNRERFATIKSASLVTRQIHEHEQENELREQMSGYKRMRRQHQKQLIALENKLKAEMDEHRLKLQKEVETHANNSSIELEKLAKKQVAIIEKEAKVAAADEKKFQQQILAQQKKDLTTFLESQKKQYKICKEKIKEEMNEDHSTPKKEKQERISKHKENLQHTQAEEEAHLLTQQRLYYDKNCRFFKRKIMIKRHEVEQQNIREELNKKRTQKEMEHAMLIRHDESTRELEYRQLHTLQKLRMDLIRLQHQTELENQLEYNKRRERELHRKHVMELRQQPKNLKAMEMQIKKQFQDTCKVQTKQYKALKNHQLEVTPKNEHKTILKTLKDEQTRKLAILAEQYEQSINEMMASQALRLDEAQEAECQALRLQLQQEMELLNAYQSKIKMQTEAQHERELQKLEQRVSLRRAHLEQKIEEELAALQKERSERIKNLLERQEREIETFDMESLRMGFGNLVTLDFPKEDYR
Particulars: at 1 µM.

Test [6] has as its target T4, Serine/threonine-protein kinase TAO3 (Homo sapiens). To be noted: at 10 µM.
Test [7] has as its target T5, Serine/threonine-protein kinase TBK1 (Homo sapiens) (UniProt Q9UHD2).
T5 sequence (whole entry): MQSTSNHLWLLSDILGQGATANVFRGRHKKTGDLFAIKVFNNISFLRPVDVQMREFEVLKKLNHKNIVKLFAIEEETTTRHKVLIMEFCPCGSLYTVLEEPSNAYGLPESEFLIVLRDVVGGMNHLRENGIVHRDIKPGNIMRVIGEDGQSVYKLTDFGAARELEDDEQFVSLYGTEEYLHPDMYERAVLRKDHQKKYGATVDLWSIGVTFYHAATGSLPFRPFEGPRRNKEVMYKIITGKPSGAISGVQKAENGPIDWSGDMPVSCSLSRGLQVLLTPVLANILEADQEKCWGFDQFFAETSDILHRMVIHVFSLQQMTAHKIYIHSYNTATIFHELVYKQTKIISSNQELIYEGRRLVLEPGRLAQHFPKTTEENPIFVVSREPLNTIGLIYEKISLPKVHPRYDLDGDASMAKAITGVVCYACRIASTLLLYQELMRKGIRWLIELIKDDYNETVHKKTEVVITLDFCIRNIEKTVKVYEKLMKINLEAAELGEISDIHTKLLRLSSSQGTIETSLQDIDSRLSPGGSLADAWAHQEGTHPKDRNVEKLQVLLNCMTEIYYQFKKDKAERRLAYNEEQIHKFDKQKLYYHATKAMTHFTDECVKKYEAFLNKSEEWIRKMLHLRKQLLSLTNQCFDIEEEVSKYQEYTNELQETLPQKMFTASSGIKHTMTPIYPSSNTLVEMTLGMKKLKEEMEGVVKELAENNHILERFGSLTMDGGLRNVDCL
To be noted: at 1 µM.

Turning to `N#CC(C#N)=C(N)/C(C#N)=C/c1ccc(O)cc1`, the residual activity is 74% in test [1]; 89% in test [2]; 81% in test [3]; 87% in test [4]; 99% in test [5]; 85% in test [6]. This molecule also had a residual activity in test [7] of 82%.
